Screen size: about 48,000 compounds; about 13,000 (27%) showed an effect of 50% or more. This is one part of the list.

For the assay, the system named is Wolbachia pipientis. Kind of assay: Anti-Wolbachia Cell-Based Screen. It counts as functional. Details: scale not given: in the data most compounds retested in dose-response had high values. The note with it: 5 µM.
Consider `O=C(c1ccoc1)N1CCC2(C1)CN(c1ncccn1)C2`, for which the “Percent Effect” value was -1.221%.
The same measure for `CC(C)OC(=O)[C@@H]1CCN(C(=O)c2ccccn2)[C@@H]1c1ccc(F)cc1`: 116.9%; for `CCCc1nc(C(C)(C)NC(=O)C2CC(=O)N(CC3CC3)C2)no1` (stereo not drawn): -6.715%; for `Cc1cnn(CCNCc2csc(C)n2)c1`: 11.83%.
With `CCOCCN1CCN(CCC(=O)N2CCCCC2)CC1`, the “Percent Effect” value is recorded as -4.912%.
Next, `CCn1cc(CN2CCCC3(CCC(=O)N(CCC(C)C)C3)C2)cn1` (stereo not drawn): -5.478%; `CCc1cc(N(C)Cc2nonc2C)nc(N(C)C)n1`: 93.32%.
Turning to `COc1cccc(CCC2CCCN(C(=O)C3=NN(C)C(=O)CC3)C2)c1` (stereo not drawn), the “Percent Effect” value was 3.443%.
For the compound `c1cc(NCc2cscn2)cc(OCCN2CCCCC2)c1`, the “Percent Effect” value is listed as 8.828%.
Consider `COCC(=O)N1CCCC(c2nc(N)ncc2-c2cccc(F)c2)C1` (stereo not drawn), for which the “Percent Effect” value is recorded as 111.1%.
Regarding `Cc1c(C(=O)N2CCC(C(O)c3ccc(Cl)cc3)CC2)cnn1C` (stereo not drawn), the “Percent Effect” value is -1.505%.
Regarding `COc1cc(NC(=O)c2cccc(N(C)C)c2)cc(OC)c1`, the “Percent Effect” value is given as 6.421%.
As for `CC(NC(N)=O)C(=O)N(C)Cc1cccc(C(F)(F)F)c1` (stereo not drawn), the “Percent Effect” value is reported as -8.418%.
Regarding `Cc1ccc(Cl)c(CN2CCC3(CC2)C(C(=O)O)CC(=O)N3C)c1F` (stereo not drawn), the “Percent Effect” value is on record as 1.712%.
On to `CCCS(=O)(=O)N1CCC2(CC1)CN(c1ccccn1)CCO2.O=C(O)C(F)(F)F`, for which the “Percent Effect” value is recorded as 3.761%.
On to `OCCn1cc(CN2CCN(CCOc3ccccc3F)CC2)cn1`, for which the “Percent Effect” value is 2.742%.
Next, `CCN(c1ccc(C(=O)N2CCC(C(N)=O)CC2)cc1)S(=O)(=O)CC`: 125.1%; `CN(C)S(=O)(=O)N1C[C@H]2CCC[C@@]2(COCc2cccnc2)C1.O=C(O)C(F)(F)F`: 15.15%.
The same measure for `CS(=O)(=O)c1cc(Cl)cnc1C1CCN(C(=O)C2CCCO2)CC1` (stereo not drawn): 120.4%; for `O=C(c1ccc(C(F)(F)F)cc1)C1CCCN(C(=O)Cn2cnnn2)C1` (stereo not drawn): -1.796%; for `Cc1cc(-c2ccccc2C(=O)O)nc(C2CCCCN2C)n1` (stereo not drawn): 97.78%.
With `O=C1CC(c2ccc(C(=O)O)cc2)c2ncn(-c3ccccc3)c2N1` (stereo not drawn), the “Percent Effect” value is listed as 13.74%.
For `CC(C)N(C)C(=O)C1=NOC2(CCN(C(=O)c3ccccn3)C2)C1` (stereo not drawn), the “Percent Effect” value is listed as 12.65%.
Next, `O=C(O)C(F)(F)F.O=C(O)C(F)(F)F.O=C1CCC2(CCN(Cc3ccc(F)cc3)CC2)N1CCN1CCCC1`: 100.3%; `CCC(CNC(=O)c1nc(=O)[nH][nH]1)Oc1ccccc1C(F)(F)F` (stereo not drawn): -3.223%.
Turning to `CC(=O)N1CCN(CCNS(=O)(=O)c2cccc(F)c2)CC1`, the “Percent Effect” value amounted to 146.4%.
As to `Cc1ncsc1CN1CCOC(C)(C(N)=O)C1` (stereo not drawn), the “Percent Effect” value was determined as 122.3%.
For the compound `Cc1c(CN2CCc3[nH]cnc3C2C2CC2)[nH]c2ccc(F)cc12` (stereo not drawn), the “Percent Effect” value is given as 10.14%.
As for `O=C(C1CCOc2ccccc21)N1CCOc2ccc(F)cc21` (stereo not drawn), the “Percent Effect” value is listed as 2.761%.
Take `Cc1cc(C)n(-c2ccnc(N3CCC(C(=O)N4CCCC4)CC3)n2)n1`: the “Percent Effect” value is given as 4.916%.
Consider `O=C([C@H]1CCCO1)N1CC[C@@H](O)[C@@H]1Cc1ccccc1`, for which the “Percent Effect” value is on record as 97.77%.
Take `COCCC1(CO)CCCN(C(=O)c2cccnc2OC)C1` (stereo not drawn): the “Percent Effect” value is -0.7359%.
As to `Cc1nccn1C1CCCN(C(=O)c2cc(O)nc3ccccc23)C1` (stereo not drawn), the “Percent Effect” value worked out at -15.61%.
Turning to `CN(C)Cc1noc2c1CN(Cc1ccc[nH]1)CC2`, the “Percent Effect” value is 98.7%.
Take `Cc1cccc(CN(Cn2nc(C)c3c(C)onc3c2=O)C2CC2)c1`: the “Percent Effect” value is -8.073%.
Next, `CC1CCN(S(=O)(=O)N2CCCC(c3cccc(C(=O)O)c3)C2)CC1` (stereo not drawn): -0.2169%; `Cc1nn(C)cc1C(=O)N1CCC(CSc2ccccc2)C1` (stereo not drawn): -5%.
For `Cc1cc(=O)[nH]cc1C(=O)N1CCN(C)c2ccccc2C1`, the “Percent Effect” value turned out to be 99.2%.
Consider `Cc1cc(NC(=O)CCN2CCCCC2Cn2cncn2)no1` (stereo not drawn), for which the “Percent Effect” value is 123.3%.
Take `CCc1ncc(CN2CCCC3(CCC(=O)N(CCC(C)C)C3)C2)cn1` (stereo not drawn): the “Percent Effect” value was found to be -16.36%.
In the case of `CCn1ccnc1CN1CCN(c2nc(C)cc(OC)n2)CC1`, the “Percent Effect” value was -15.82%.
Next, `Cc1ccc(CNC2CCN(CCc3ccncc3)CC2)cc1C`: 2.941%; `COc1ccc(C(O)C(=O)N2CCC(c3nccn3C(C)C)CC2)cc1` (stereo not drawn): -20.71%; `COCC(=O)N1CCCC(C(=O)NCc2cc(CC(C)C)on2)C1` (stereo not drawn): 3.91%.
In the case of `c1ccc(-c2noc(CN3CCc4c(ncn4C4CC4)C3)n2)nc1`, the “Percent Effect” value is listed as -14.25%.
With `CN1Cc2c(C(=O)Nc3cccnc3)ncn2-c2ccccc2S1(=O)=O.O=C(O)C(F)(F)F`, the “Percent Effect” value is -4.618%.
Next, `Cc1ccc(-c2nnc(NC(=O)c3ccn(C)c(=O)c3)[nH]2)s1`: 1.444%.
For `N[C@@H]1c2ccccc2C2(CCN(C(=O)c3ccc(Cl)cn3)CC2)[C@H]1O`, the “Percent Effect” value is given as 2.711%.

These data come from ChEMBL document CHEMBL3988442, “University of Dundee, Small-Polar-MMV Screening Library” (2021).
